This passage reports outcome and AC50 results from PubChem BioAssay (EPA / NIEHS).

Calls of active or inactive are those of the source. The calls were made as follows: active = hit-call score of the fitted dose curve at least 0.9, where 1 is the maximum; inactive = score below 0.9.

Read-out in experiment [1]: serum amyloid A (SAA), SAA1 (gene 6288)
The experiment is described as follows: BSK_CASM3C_SAA: BioMAP Diversity Plus: CASM3C Assay for serum amyloid A (SAA) Biomarker Activity (AID 2283049).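 Also: SAA protein level quantified by ELISA.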 Particulars: primary human coronary artery smooth muscle cells; actives raise or lower the signal.

A short description of experiment [2]: BSK_CASM3C_SRB: Viability Assessment in the BioMAP Diversity Plus: CASM3C Assay (AID 2283050).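 Also: cells exposed to compound for 24 h.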 Particulars: primary human coronary artery smooth muscle cells.
Read-out in experiment [3]: Thrombomodulin, THBD (gene 7056)
As to the kind of experiment: BSK_CASM3C_Thrombomodulin: BioMAP Diversity Plus: CASM3C Assay for Thrombomodulin Biomarker Activity (AID 2283051).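 Also: thrombomodulin protein level measured by ELISA 24 h after dosing.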 Particulars: primary human coronary artery smooth muscle cells; actives raise or lower the signal.

Read-out in experiment [4]: Tissue Factor, F3 (gene 2152)
As to the kind of experiment: BSK_CASM3C_TissueFactor: BioMAP Diversity Plus: CASM3C Assay for Tissue Factor Biomarker Activity (AID 2283052).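 Also: cell surface tissue factor protein level read by ELISA.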 Particulars: primary human coronary artery smooth muscle cells; actives raise or lower the signal.

Read-out in experiment [5]: Interferon-gamma inducible Protein 10 (IP10), CXCL10 (gene 3627)
The experiment is described as follows: BSK_hDFCGF_IP10: BioMAP Diversity Plus: hDFCGF Assay for Interferon-gamma inducible Protein 10 (IP10) Biomarker Activity (AID 2283053). Particulars: primary human foreskin fibroblasts; actives raise or lower the signal. Summed up:
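Chemical-treated human skin fibroblasts (primary) were sampled at 24 h for IP-10 by ELISA. Both increases and decreases relative to DMSO were scored.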

Read-out in experiment [6]: Urokinase-type plasminogen activator receptor (uPAR), PLAUR (gene 5329)
The experiment is described as follows: BSK_CASM3C_uPAR: BioMAP Diversity Plus: CASM3C Assay for Urokinase-type plasminogen activator receptor (uPAR) Biomarker Activity (AID 2283054).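 Also: cell-surface uPAR protein level quantified by ELISA.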 Particulars: primary human coronary artery smooth muscle cells; actives raise or lower the signal.

Read-out in experiment [7]: Vascular cell adhesion molecule 1 (VCAM1), VCAM1 (gene 7412)
As to the kind of experiment: BSK_CASM3C_VCAM1: BioMAP Diversity Plus: CASM3C Assay for Vascular cell adhesion molecule 1 (VCAM1) Biomarker Activity (AID 2283055).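 Also: VCAM-1 protein level quantified by ELISA on the cells.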 Particulars: primary human coronary artery smooth muscle cells; actives raise or lower the signal.

Read-out in experiment [8]: Collagen III, COL3A1 (gene 1281)
The experiment is described as follows: BSK_hDFCGF_CollagenIII: BioMAP Diversity Plus: hDFCGF Assay for Collagen III Biomarker Activity (AID 2283056). Particulars: primary human foreskin fibroblasts; actives raise or lower the signal. Summed up:
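Cells: human foreskin fibroblasts, primary. Dosing followed by 24 h incubation, then ELISA for collagen III. Both increases and decreases scored relative to DMSO.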

Read-out in experiment [9]: Interleukin-8 (IL8), CXCL8 (gene 3576)
As to the kind of experiment: BSK_hDFCGF_IL8: BioMAP Diversity Plus: hDFCGF Assay for Interleukin-8 (IL8) Biomarker Activity (AID 2283058). Particulars: primary human foreskin fibroblasts; actives raise or lower the signal. Summed up: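 IL-8 levels from compound-treated primary human fibroblasts were read by ELISA at 24 h, with DMSO serving as baseline for bidirectional fitting.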

Experiment [10] in a line: BSK_hDFCGF_Proliferation: Cell Proliferation Assessment in the BioMAP Diversity Plus: hDFCGF Assay (AID 2283059).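 Also: curves fitted for both rise and fall of signal versus DMSO baseline.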 Particulars: primary human foreskin fibroblasts. An outline of the steps:
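This proliferation readout used SRB total-protein staining of human foreskin fibroblasts […], normalized to DMSO with bidirectional curve fitting.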

Read-out in experiment [11]: Macrophage colony-stimulating factor (MCSF), CSF1 (gene 1435)
As to the kind of experiment: BSK_hDFCGF_MCSF: BioMAP Diversity Plus: hDFCGF Assay for Macrophage colony-stimulating factor (MCSF) Biomarker Activity (AID 2283060). Particulars: primary human foreskin fibroblasts; actives raise or lower the signal. An outline of the steps:
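M-CSF levels, determined by ELISA, are taken at 24 h after dosing human skin fibroblasts. Responses in either direction are fitted with DMSO serving as the baseline.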

The nature of experiment [12]: BSK_hDFCGF_SRB: Viability Assessment in the BioMAP Diversity Plus: hDFCGF Assay (AID 2283061).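 Also: cells exposed to compound for 24 h before the read.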 Particulars: primary human foreskin fibroblasts. An outline of the steps: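 Cells were dosed with test chemical, cultured 24 h, fixed with 10% TCA, then stained with 0.1% SRB and read at 560 nm. The fibroblasts were human foreskin primary cells, and DMSO served as baseline.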

Read-out in experiment [13]: TIMP metallopeptidase inhibitor 1 (TIMP1), TIMP1 (gene 7076)
The experiment is described as follows: BSK_hDFCGF_TIMP1: BioMAP Diversity Plus: hDFCGF Assay for TIMP metallopeptidase inhibitor 1 (TIMP1) Biomarker Activity (AID 2283062). Particulars: primary human foreskin fibroblasts; actives raise or lower the signal. An outline of the steps:
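Fibroblasts from human foreskin are treated with test chemical and harvested at 24 h. TIMP-1 is quantified by ELISA, and gain or loss of signal is scored against DMSO.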

Read-out in experiment [14]: Matrix Metallopeptidase 1 (MMP1), MMP1 (gene 4312)
The experiment is described as follows: BSK_hDFCGF_MMP1: BioMAP Diversity Plus: hDFCGF Assay for Matrix Metallopeptidase 1 (MMP1) Biomarker Activity (AID 2283064). Particulars: primary human foreskin fibroblasts; actives raise or lower the signal. Summed up:
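ELISA read-out of MMP1 from human foreskin fibroblasts (primary skin cells), 24 h post-dose. Gain or loss of signal was fitted bidirectionally versus DMSO negative control; cytotoxicity was checked by SRB in parallel cultures.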

Read-out in experiment [15]: Vascular cell adhesion molecule 1 (VCAM1), VCAM1 (gene 7412)
The experiment is described as follows: BSK_hDFCGF_VCAM1: BioMAP Diversity Plus: hDFCGF Assay for Vascular cell adhesion molecule 1 (VCAM1) Biomarker Activity (AID 2283065).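 As to AC50: VCAM-1 protein level quantified by ELISA after 24 h chemical exposure.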 Particulars: primary human foreskin fibroblasts; actives raise or lower the signal. An outline of the steps: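 Cells are dosed, cultured for 24 h, then VCAM-1 is quantified by ELISA; signal increases and decreases are both fitted relative to DMSO.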

Read-out in experiment [16]: Plasminogen activator inhibitor-1 (PAI1), SERPINE1 (gene 5054)
The experiment is described as follows: BSK_hDFCGF_PAI1: BioMAP Diversity Plus: hDFCGF Assay for Plasminogen activator inhibitor-1 (PAI1) Biomarker Activity (AID 2283066). Particulars: primary human foreskin fibroblasts; actives raise or lower the signal. An outline of the steps: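 Human skin fibroblast cultures receive chemical for 24 h before PAI-1 is measured by ELISA; signal changes are fitted bidirectionally against DMSO-treated wells.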

Read-out in experiment [17]: Intercellular Adhesion Molecule 1 (ICAM1), ICAM1 (gene 3383)
As to the kind of experiment: BSK_KF3CT_ICAM1: BioMAP Diversity Plus: KF3CT Assay for Intercellular Adhesion Molecule 1 (ICAM1) Biomarker Activity (AID 2283067). Particulars: primary human keratinocytes with fibroblasts; actives raise or lower the signal. An outline of the steps: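 Dose the keratinocyte/fibroblast co-culture, wait 24 h, measure ICAM-1 by ELISA, then fit increases or decreases against DMSO. Cytotoxicity is checked in parallel cultures by SRB total-protein staining.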

Read-out in experiment [18]: Interferon-gamma inducible Protein 10 (IP10), CXCL10 (gene 3627)
The experiment is described as follows: BSK_KF3CT_IP10: BioMAP Diversity Plus: KF3CT Assay for Interferon-gamma inducible Protein 10 (IP10) Biomarker Activity (AID 2283068). Particulars: primary human keratinocytes with fibroblasts; actives raise or lower the signal. Summed up:
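Signal is secreted/surface IP-10 by ELISA in a human primary skin co-culture of keratinocytes and foreskin fibroblasts, taken 24 h post-dosing; DMSO served as negative control.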

Read-out in experiment [19]: Monokine induced gamma interferon (MIG), CXCL9 (gene 4283)
As to the kind of experiment: BSK_hDFCGF_MIG: BioMAP Diversity Plus: hDFCGF Assay for Monokine induced gamma interferon (MIG) Biomarker Activity (AID 2283063). Particulars: primary human foreskin fibroblasts; actives raise or lower the signal. Summed up: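 MIG signal, determined by ELISA, reflects 24 h chemical exposure of human skin primary fibroblasts. DMSO serves as negative control and baseline.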

The term AC50 denotes the concentration giving half of the maximal activity seen. As for `C[C@]12CC[C@@H]3c4ccc(O)cc4C[C@@H](CCCCCCCCCS(=O)CCCC(F)(F)C(F)(F)F)[C@H]3[C@@H]1CC[C@@H]2O` (some centres not stated), the outcome in experiment [1], in experiment [2], in experiment [3], in experiment [4], in experiment [5] and in experiment [6] was inactive. Also, the result in experiment [7], in experiment [8], in [9], in [11], in experiment [12] and in [13] was inactive. Further, the outcome in experiment [14], in experiment [15], in experiment [17] and in [18] was inactive. The results for the AC50 in experiment [10] and in experiment [16] were 4.75 µM (active) and 1.64 µM (active), respectively.

As for `CCCOC(=O)NCCCN(C)C`, the result in [1], in [2], in experiment [3], in [4], in experiment [5] and in experiment [6] was inactive. Also, the result in experiment [7], in experiment [8], in [9], in [10], in [11] and in experiment [12] was inactive. For the same compound, the outcome in experiment [13], in experiment [14], in [15], in experiment [16], in [17] and in experiment [18] was inactive.

Regarding `c1ccc2[nH]c(-c3cscn3)nc2c1`, the outcome in experiment [1], in experiment [2], in experiment [3], in experiment [4], in experiment [5] and in experiment [6] was inactive. The outcome in experiment [7], in experiment [8], in experiment [9], in experiment [10], in [11] and in experiment [12] was inactive. The result in experiment [13], in experiment [14], in experiment [15], in experiment [16], in experiment [17] and in experiment [18] was inactive.

As to `CC1(C)C(C=C(Cl)Cl)C1C(=O)OCc1cccc(Oc2ccccc2)c1` (configuration not stated), the outcome in experiment [1], in experiment [2], in [4], in [5], in experiment [6] and in [7] was inactive. The result in experiment [9], in [11], in experiment [12], in [13], in experiment [14] and in [15] was inactive. The result in experiment [16], in [17] and in experiment [18] was inactive. For the same compound, the figures for the AC50 in experiment [3], in experiment [8] and in experiment [10] were 13.4 µM (active), 4.2 µM (active) and 7.38 µM (active), respectively.

For `CCCCC(CC)COC(=O)c1ccccc1C(=O)O` (configuration not stated), the outcome in experiment [1], in [2], in experiment [3], in experiment [4], in [6] and in experiment [7] was inactive. In addition, the outcome in [8], in [9], in [10], in experiment [12], in experiment [13] and in [14] was inactive. Moreover, the result in [16], in [17] and in experiment [18] was inactive. Besides, the AC50 in experiment [5] was 11 µM (active); in experiment [11], 9.84 µM (active); in experiment [19] it was 13.8 µM (active); in experiment [15], 10.2 µM (active).

With `COC(=O)c1ccccc1S(=O)(=O)NC(=O)Nc1nc(OC(F)F)cc(OC(F)F)n1`, the outcome in experiment [1], in experiment [2], in experiment [3], in experiment [4], in experiment [5] and in experiment [6] was inactive. Besides, the outcome in [7], in experiment [8], in [9], in [10], in experiment [11] and in experiment [12] was inactive. For the same compound, the result in experiment [13], in experiment [14], in [15], in experiment [16], in experiment [17] and in experiment [18] was inactive.

In the case of `O=C(O)c1ccccc1`, the outcome in experiment [1], in [2], in experiment [3], in experiment [4], in [5] and in experiment [6] was inactive. Further, the result in experiment [7], in experiment [8], in experiment [9], in [10], in [11] and in experiment [12] was inactive. Besides, the result in experiment [13], in [14], in experiment [15], in experiment [16], in experiment [17] and in experiment [18] was inactive.
